{"source": "the supplement of paper PMC8728848", "binders": {"B1": {"name": "Blon2468mut (Bifidobacterium longum) (protein)", "chain": "MTFIKQMMPRYVASMTAGIVAAAMAATCAFAPVANADAVSPTQETIQSTGRHFMVYYRAWRDVTMKGVNTDLPDDNWISMYDIPYGVDVVNIFSYVPSGQEEQAQPFYDKLKSDYAPYLHSRGIKLVRGIDYTGVAVNGFRTFMKEQNKTESEATEADYDAYAKQVIDKYMISVGLDGLDIDMQAHPNDADVKISDNVIRALSKHIGPKSAKPDTTMFLYDTNGSYLNPFKNVAECFDYVAYQQYGSSSDRTARAAADYQPYIGNEFVPGLTFPEEGDMNNRWYDATEPYEESHFYQVASYVREHNLGGMFVYALDRDGRNYDEDLRRIVPSNLLWTKTAIAESEGMALDTAKTAANHYLDRMSLRQVIDDNAASADKARDMVGKAANLYETNKAVLGGDYGEGFSNTYDPTLEAGLLGIDISVLQQQIDKSSEIIGADTAESDAKTALRMARDAAIDGLTGKIYTADQVSAWSQALKAALDATVPVPTPDSTDQNGNRDKVTNHKVQGQPKQLSATGISTDIIVAVGVTLAIAGVALSLSRKLS"}}, "assay_in_all_cases": "glycan array binding signal (z-score within array); higher = stronger binding", "conditions_in_all_cases": "glycan notation: IUPAC condensed, linker removed", "key": {"[1]": {"target": "Fuc(a1-2)Gal(b1-3)GlcNAc6S", "outline": "(§1)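 Columns mapping to the same glycan were averaged after glycan names were converted to IUPAC-condensed notation. The data come from 3228 arrays in the Consortium for Functional Glycomics database, limited to those with an available protein sequence. Binding is reported as a within-array Z-score averaged across arrays of one protein sequence and across linkers.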"}, "[2]": {"target": "Fuc(a1-2)Gal(b1-3)[Fuc(a1-4)]GlcNAc(b1-2)Man(a1-3)[Fuc(a1-2)Gal(b1-3)[Fuc(a1-4)]GlcNAc(b1-2)Man(a1-6)]Man(b1-4)GlcNAc(b1-4)[Fuc(a1-6)]GlcNAc(b1-4)[Fuc(a1-6)]GlcNAc", "outline": "as §1"}, "[3]": {"target": "Fuc(a1-2)Gal(b1-4)GlcNAc(b1-2)Man(a1-3)[Fuc(a1-2)Gal(b1-4)GlcNAc(b1-2)Man(a1-6)]Man(b1-4)GlcNAc(b1-4)GlcNAc", "outline": "as §1"}, "[4]": {"target": "Fuc(a1-2)Gal(b1-4)GlcNAc(b1-2)[Fuc(a1-2)Gal(b1-4)GlcNAc(b1-4)]Man(a1-3)[Fuc(a1-2)Gal(b1-4)GlcNAc(b1-2)Man(a1-6)]Man(b1-4)GlcNAc(b1-4)GlcNAc", "outline": "as §1"}, "[5]": {"target": "Fuc(a1-2)Gal(b1-4)GlcNAc(b1-3)Gal(b1-4)GlcNAc(b1-2)Man(a1-3)[Fuc(a1-2)Gal(b1-4)GlcNAc(b1-3)Gal(b1-4)GlcNAc(b1-2)Man(a1-6)]Man(b1-4)GlcNAc(b1-4)GlcNAc", "outline": "as §1"}, "[6]": {"target": "Fuc(a1-2)Gal(b1-4)[Fuc(a1-3)]GlcNAc", "outline": "as §1"}, "[7]": {"target": "Fuc(a1-2)Gal(b1-4)[Fuc(a1-3)]GlcNAc(b1-2)[Fuc(a1-2)Gal(b1-4)[Fuc(a1-3)]GlcNAc(b1-4)]Man(a1-3)[Fuc(a1-2)Gal(b1-4)[Fuc(a1-3)]GlcNAc(b1-2)Man(a1-6)]Man(b1-4)GlcNAc(b1-4)GlcNAc", "outline": "as §1"}, "[8]": {"target": "Fuc(a1-2)Gal6S(b1-3)GlcNAc6S", "outline": "as §1"}, "[9]": {"target": "Fuc(a1-2)[Gal(a1-3)]Gal(b1-3)GlcNAc(b1-2)Man(a1-3)[Fuc(a1-2)[Gal(a1-3)]Gal(b1-3)GlcNAc(b1-2)Man(a1-6)]Man(b1-4)GlcNAc(b1-4)[Fuc(a1-6)]GlcNAc", "outline": "as §1"}, "[10]": {"target": "Fuc(a1-2)[Gal(a1-3)]Gal(b1-4)[Fuc(a1-3)]GlcNAc", "outline": "as §1"}, "[11]": {"target": "Fuc(a1-2)[GalNAc(a1-3)]Gal(b1-3)GlcNAc(b1-2)Man(a1-3)[Fuc(a1-2)[GalNAc(a1-3)]Gal(b1-3)GlcNAc(b1-2)Man(a1-6)]Man(b1-4)GlcNAc(b1-4)[Fuc(a1-6)]GlcNAc", "outline": "as §1"}, "[12]": {"target": "Fuc(a1-2)[GalNAc(a1-4)]Gal(b1-4)GlcNAc", "outline": "as §1"}, "[13]": {"target": "Fuc(a1-2)[GalNAc(b1-3)]Gal", "outline": "as §1"}, "[14]": {"target": "Fuc(a1-3)[Gal(b1-4)]GlcNAc(b1-2)Man", "outline": "as §1"}, "[15]": {"target": "Gal(a1-3)Gal(b1-3)GlcNAc(b1-2)Man", "outline": "as §1"}, "[16]": {"target": "Gal(a1-3)Gal(b1-4)[Fuc(a1-3)]GlcNAc", "outline": "as §1"}, "[17]": {"target": "Gal(a1-3)[Gal(a1-4)]Gal(b1-4)GlcNAc", "outline": "as §1"}, "Gal(b1-3)GlcNAc": {"target": "Gal(b1-3)GlcNAc", "outline": "as §1"}, "Gal(b1-3)GlcNAc(b1-2)Man": {"target": "Gal(b1-3)GlcNAc(b1-2)Man", "outline": "as §1"}, "[18]": {"target": "Gal(b1-3)GlcNAc(b1-2)Man(a1-3)[GlcNAc(b1-4)][Gal(b1-3)GlcNAc(b1-2)Man(a1-6)]Man(b1-4)GlcNAc(b1-4)GlcNAc", "outline": "as §1"}, "[19]": {"target": "Gal(b1-3)GlcNAc(b1-3)Gal(b1-4)GlcNAc(b1-2)Man(a1-3)[Gal(b1-3)GlcNAc(b1-3)Gal(b1-4)GlcNAc(b1-2)Man(a1-6)]Man(b1-4)GlcNAc(b1-4)GlcNAc", "outline": "as §1"}, "[20]": {"target": "Gal(b1-3)GlcNAc(b1-3)Gal(b1-4)GlcNAc(b1-2)[Gal(b1-3)GlcNAc(b1-3)Gal(b1-4)GlcNAc(b1-6)]Man(a1-6)[Gal(b1-3)GlcNAc(b1-3)Gal(b1-4)GlcNAc(b1-2)Man(a1-3)]Man(b1-4)GlcNAc(b1-4)[Fuc(a1-6)]GlcNAc", "outline": "as §1"}, "[21]": {"target": "Gal(b1-3)GlcNAc(b1-3)Gal(b1-4)GlcNAc(b1-3)Gal(b1-4)GlcNAc(b1-2)[Gal(b1-3)GlcNAc(b1-3)Gal(b1-4)GlcNAc(b1-3)Gal(b1-4)GlcNAc(b1-6)]Man(a1-6)[Gal(b1-3)GlcNAc(b1-3)Gal(b1-4)GlcNAc(b1-3)Gal(b1-4)GlcNAc(b1-2)Man(a1-3)]Man(b1-4)GlcNAc(b1-4)[Fuc(a1-6)]GlcNAc", "outline": "as §1"}, "[22]": {"target": "Gal(b1-3)[Fuc(a1-4)]GlcNAc(b1-6)GalNAc", "outline": "as §1"}, "[23]": {"target": "Gal(b1-4)GlcNAc(b1-2)Man(a1-6)[GlcNAc(b1-2)Man(a1-3)]Man(b1-4)GlcNAc(b1-4)GlcNAc", "outline": "as §1"}, "[24]": {"target": "Gal(b1-4)GlcNAc(b1-3)Gal(b1-4)GlcNAc(b1-3)Gal(b1-4)GlcNAc(b1-3)Gal(b1-4)GlcNAc(b1-3)Gal(b1-4)GlcNAc(b1-2)Man(a1-3)[Gal(b1-4)GlcNAc(b1-3)Gal(b1-4)GlcNAc(b1-3)Gal(b1-4)GlcNAc(b1-3)Gal(b1-4)GlcNAc(b1-3)Gal(b1-4)GlcNAc(b1-2)Man(a1-6)]Man(b1-4)GlcNAc(b1-4)[Fuc(a1-6)]GlcNAc", "outline": "as §1"}, "[25]": {"target": "Gal3S(b1-4)[Fuc(a1-3)]Glc6S", "outline": "as §1"}, "Gal6P(b1-4)GlcNAc": {"target": "Gal6P(b1-4)GlcNAc", "outline": "as §1"}, "GalNAc(b1-3)GlcNAc": {"target": "GalNAc(b1-3)GlcNAc", "outline": "as §1"}, "[26]": {"target": "Glc(a1-4)Glc(a1-4)Glc(a1-4)Glc", "outline": "as §1"}}, "note": "The full list was thinned out, with the strongest signals kept by preference."}
{"binder": "B1", "values": [{"measurement": "glycan array binding signal (z-score)", "setting": "[1]", "result": -0.052}, {"measurement": "glycan array binding signal (z-score)", "setting": "[2]", "result": -0.074}, {"measurement": "glycan array binding signal (z-score)", "setting": "[3]", "result": -0.068}, {"measurement": "glycan array binding signal (z-score)", "setting": "[4]", "result": -0.045}, {"measurement": "glycan array binding signal (z-score)", "setting": "[5]", "result": 0.003}, {"measurement": "glycan array binding signal (z-score)", "setting": "[6]", "result": -0.065}, {"measurement": "glycan array binding signal (z-score)", "setting": "[7]", "result": -0.036}, {"measurement": "glycan array binding signal (z-score)", "setting": "[8]", "result": 0.078}, {"measurement": "glycan array binding signal (z-score)", "setting": "[9]", "result": -0.055}, {"measurement": "glycan array binding signal (z-score)", "setting": "[10]", "result": -0.049}, {"measurement": "glycan array binding signal (z-score)", "setting": "[11]", "result": -0.036}, {"measurement": "glycan array binding signal (z-score)", "setting": "[12]", "result": -0.021}, {"measurement": "glycan array binding signal (z-score)", "setting": "[13]", "result": -0.061}, {"measurement": "glycan array binding signal (z-score)", "setting": "[14]", "result": -0.022}, {"measurement": "glycan array binding signal (z-score)", "setting": "[15]", "result": -0.087}, {"measurement": "glycan array binding signal (z-score)", "setting": "[16]", "result": -0.083}, {"measurement": "glycan array binding signal (z-score)", "setting": "[17]", "result": 0.009}, {"measurement": "glycan array binding signal (z-score)", "setting": "Gal(b1-3)GlcNAc", "result": -0.068}, {"measurement": "glycan array binding signal (z-score)", "setting": "Gal(b1-3)GlcNAc(b1-2)Man", "result": -0.078}, {"measurement": "glycan array binding signal (z-score)", "setting": "[18]", "result": -0.042}, {"measurement": "glycan array binding signal (z-score)", "setting": "[19]", "result": -0.09}, {"measurement": "glycan array binding signal (z-score)", "setting": "[20]", "result": 0.03}, {"measurement": "glycan array binding signal (z-score)", "setting": "[21]", "result": 0.124}, {"measurement": "glycan array binding signal (z-score)", "setting": "[22]", "result": -0.056}, {"measurement": "glycan array binding signal (z-score)", "setting": "[23]", "result": -0.055}, {"measurement": "glycan array binding signal (z-score)", "setting": "[24]", "result": -0.046}, {"measurement": "glycan array binding signal (z-score)", "setting": "[25]", "result": 0.006}, {"measurement": "glycan array binding signal (z-score)", "setting": "Gal6P(b1-4)GlcNAc", "result": -0.066}, {"measurement": "glycan array binding signal (z-score)", "setting": "GalNAc(b1-3)GlcNAc", "result": -0.05}, {"measurement": "glycan array binding signal (z-score)", "setting": "[26]", "result": -0.064}]}
